In the supplement of paper PMC10681739:

Assays:
ETS1 [1] = biological target: T1, ETS1 (UniProt P14921); assay: ETS1 binding intensity (PBM fluorescence), ETS1 alone (arbitrary fluorescence units); higher = stronger binding; conditions: ETS1 concentration 1 nM; RUNX1 concentration 0 nM
T1 sequence: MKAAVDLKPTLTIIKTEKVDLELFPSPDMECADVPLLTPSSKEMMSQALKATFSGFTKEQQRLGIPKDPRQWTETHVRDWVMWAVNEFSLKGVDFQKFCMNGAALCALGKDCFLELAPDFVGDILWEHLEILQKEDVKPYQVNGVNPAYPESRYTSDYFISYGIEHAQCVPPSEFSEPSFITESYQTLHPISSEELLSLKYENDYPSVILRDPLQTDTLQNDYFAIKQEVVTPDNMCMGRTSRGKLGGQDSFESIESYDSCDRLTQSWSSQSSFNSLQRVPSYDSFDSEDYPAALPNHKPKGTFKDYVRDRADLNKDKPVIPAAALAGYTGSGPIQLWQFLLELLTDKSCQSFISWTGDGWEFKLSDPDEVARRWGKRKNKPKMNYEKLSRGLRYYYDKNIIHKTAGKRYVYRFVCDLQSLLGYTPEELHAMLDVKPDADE

RUNX1 = RUNX1 (UniProt Q01196); assay: RUNX1 binding intensity (PBM fluorescence), RUNX1 alone (arbitrary fluorescence units); higher = stronger binding; conditions: RUNX1 concentration 2 nM; ETS1 concentration 0 nM
RUNX1, sequence (Q01196 whole entry): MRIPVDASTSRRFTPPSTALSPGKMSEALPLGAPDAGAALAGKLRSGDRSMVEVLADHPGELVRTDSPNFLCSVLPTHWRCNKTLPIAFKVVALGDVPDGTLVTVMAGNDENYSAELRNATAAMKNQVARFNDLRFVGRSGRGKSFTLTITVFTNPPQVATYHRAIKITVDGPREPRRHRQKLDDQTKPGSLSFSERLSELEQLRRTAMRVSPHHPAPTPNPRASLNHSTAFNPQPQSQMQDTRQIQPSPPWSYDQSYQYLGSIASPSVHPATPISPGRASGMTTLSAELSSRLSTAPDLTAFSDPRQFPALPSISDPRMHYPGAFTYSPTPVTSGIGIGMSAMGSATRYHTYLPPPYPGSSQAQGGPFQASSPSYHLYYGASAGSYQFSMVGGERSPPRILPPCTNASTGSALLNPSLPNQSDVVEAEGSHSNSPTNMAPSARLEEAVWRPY
Description: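 Cooperative gcPBM on 36-bp genomic probes with neighbouring ETS1 and RUNX1 sites. Recombinant human RUNX1 (2 nM) was incubated alone or with ETS1 (25 nM) and detected with anti-RUNX1 antibody plus Alexa488 secondary. Values are medians over 4 replicate spots; the RUNX1+ETS1 data were normalised to the RUNX1-only data. The probes sit in constant array flanks that are not printed.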

ETS1 [2] = biological target: T1, ETS1; assay: ETS1 binding intensity (PBM fluorescence) in presence of RUNX1, normalised to ETS1-only experiment (arbitrary fluorescence units); higher = stronger binding; conditions: ETS1 concentration 1 nM; RUNX1 concentration 25 nM
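Wherever RUNX1 binding intensity (PBM fluorescence), RUNX1 alone is given: Full-length recombinant human RUNX1 bound to double-stranded 36-bp genomic probes on a high-density microarray, scored as Alexa488 fluorescence per spot via anti-RUNX1 antibody, median of four replicate spots.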

Row | Sequence | ETS1 binding intensity (ETS1 [1]) | RUNX1 binding intensity (RUNX1) | ETS1 binding intensity (ETS1 [2])
1 | ATGTTAACATCCTGCCATGAAAACCGCAAGAAGGGC | 680 | 19000 | 3730
2 | GTTCTTCCACGTCCGCGTTACCCACAACGGCAGTGG | 564 | 1020 | 606
3 | CTTACAGTCACAACAGGATGTGGTTTGACATTTACT | 6780 | 869 | 32800
4 | TTGAATATGAAAGGAAGTGGTTAGGTGATGTGTTCT | 2370 | 826 | 
5 | CCCTCATCTTCCTGCTTCAGGCAGCTGTGGTTTACC | 420 | 1070 | 
6 | TGCTTCCCGTCCGTGTCGCGGCCCTGCGGTTGGCGG | 324 | 1080 | 813
7 | TGAGCAAGTTCCTTCCTGTCTGTGGTCCAGGGTTTA | 757 | 747 | 881
8 | GACATGCTCCGGAAGCTTGAGGTTTTAACGTTAAGG | 2040 | 734 | 
9 | TCTAGTAAAAGAGGAAGTTCTTAACCACATTTCCAT | 2100 | 1020 | 
10 | ACACCGGAAGCCCAACAGCATGCCGAGTAACCACCC | 1120 | 864 | 1170
11 | CCCCTTCCCGTTCTCCGAAAGTGCGCGGGTTGGAGC | 489 | 792 | 
12 | CTGCCTTTCCTGCTAGGGTACAAACCACAGCCTTAG | 369 | 1360 | 774
13 | GTACTGAGTCACAGGAAACCACAAGGGAAGGGTCCC | 2510 | 1570 | 
14 | AGGCTGTGGCGGAAGTGGTCGCGTTACCGCTTGTTT | 6340 | 712 | 12100
15 | AAACCCCAAACAGGAAGTGGTAAAGCAACCTGCATC | 11200 | 826 | 16400
16 | GGCAGCCGGCTTCCGGCTGTGGGTGGTGCGGGGGAC | 1370 | 676 | 1820
17 | GTGCCTCACCGCTTCCGGCGCTGCGGGATGACGTCA | 2390 | 786 | 4720
18 | AGAAGCAGGCATGCAGGATGTGGTTAGTGCATGGTA | 2230 | 900 | 17400
19 | TTTTTAAGGTCAGGATGTGGGCACATCTAAGGGGCA | 1330 | 816 | 1730
20 | AGGTTAATACCCGGAACTACCACAACCGTCTTCCCT | 772 | 1020 | 862
21 | ATAAACAGGAAGCTGAGTATGTGACCACAGACATTC | 1670 | 840 | 
22 | CATCCAGGACGGAAACAGCATCCCCACCGCGGGAGC | 775 | 855 | 852
23 | CCAATGGGCAGGCGGAAACCGCGGGCTCGTGCTCCC | 1580 | 956 | 2900
24 | TGCTTAGCGGGAAGTGCTTACACCACAAAACAAGAC | 678 | 726 | 
25 | ACGTACGGGATGTGGGAGGTTTGTTTTGACCACACC | 492 | 830 | 936

Row | Sequence | ETS1 binding intensity (ETS1 [1]) | RUNX1 binding intensity (RUNX1) | ETS1 binding intensity (ETS1 [2])
26 | CTCCTTCCTGTGTGTTACTCTTAAAAACCACAGAGG | 519 | 1230 | 1780
27 | CGGGGGCCAGGCTTCCTGTGGTGGGAGCGGCAGGCC | 443 | 830 | 
28 | CAGAAAGAGGAAATGATGCGAGTCCACACCGCAGGC | 788 | 703 | 2610
29 | TGCCCTGACTTCCTGGTCCTGTGGTCAAGGATGGGG | 1340 | 889 | 2810
30 | CAGCACGCAGGAAGCACATGTGGTGGGGCTCTTCCA | 674 | 742 | 759
31 | GACCTGGGCAGGAAGAGCGGCATGTGGGGCCCCCTG | 875 | 714 | 795
32 | GGACTTCCTGAACTGGGAGGTCACCGACCACAACCT | 354 | 831 | 671
33 | ACTACAACTTCCGACTTGCATCACTGCGGTGGCGCT | 425 | 942 | 573
34 | GGTCTCACCGCTCTTCCGCTTGCGGTTTCGGGGGCC | 780 | 2320 | 5370
35 | ACGGGGAAGAACGGAAGTGGTTTCCATGATGGTCTG | 6420 | 831 | 9080
36 | ACTGCACGGCTGGGAGGATGTGGTCACACACGCCAC | 1380 | 869 | 11400
37 | CCCCTTAGCACAGGATGTGGTCTTTGCATCTTCATT | 4640 | 1040 | 7360
38 | CACTTCCCCCAGCCTCTCTTTTTAATACCACAATAG | 634 | 3520 | 876
39 | TGCTCAAATGCAGGATGTGGTCTGAGAGTTTCTCCT | 1910 | 693 | 6550
40 | GGCCGTTCTTCCGCCTGCAGGGTGGTCAGCGGAGGT | 571 | 712 | 446
41 | TGCGCCGGGAGGAAGGGCTCCAAAACCACAGGGCGG | 411 | 900 | 1400
42 | GCCTGCAGCTTCTTCCTGTGGCTTCTGCATCTCAGG | 4420 | 783 | 3930
43 | CAGCAGAGGCGCGGATGTGGTTAAACGAGTGCCGTC | 775 | 876 | 6770
44 | TCTGTGAAAAAGGATGTGCGGTTATGGAGGAGAACT | 970 | 1210 | 3460
45 | CCCTCAGCGGAAGTGGAAGCTGTGGTTTCCAAAGGC | 4750 | 916 | 17000
46 | TGCAGTCTCAACTTCCTGCGGTCAAGTGATCCTTCA | 654 | 3750 | 1410
47 | ACCCGGATGTCGTTGGGCAGGAACTGCGGTGAGGGC | 2580 | 829 | 7980
48 | GATACCTAGAAGCCAGGAAACCGCGAGCTGCAGTCC | 1080 | 1190 | 2130
49 | CAGCGGCCGTCGCGGGAAGTGCGGTCGCCGCGGCCA | 500 | 871 | 1120
50 | TAAGTGCAGGAAACGGCTGTGTGGGTGTCAGTGATT | 1350 | 689 | 1310

Row | Sequence | ETS1 binding intensity (ETS1 [1]) | RUNX1 binding intensity (RUNX1) | ETS1 binding intensity (ETS1 [2])
51 | TAAGAGATTTCCTGTAAAGGTAACCACCAGCAAAGA | 522 | 721 | 714
52 | GCGCGGCGCGACCGGACGCTGCGGGCGGGGAAGAGG | 3230 | 734 | 5990
53 | TTTCCTCGGATTCCCGGATGTGGGTGAGTTCATTTG | 5690 | 809 | 9630
54 | TCCTGTAGTTTCCGGCTGAAGTGGTAAGGTTTTTGA | 845 | 925 | 852
55 | CTAACCCTGCTTCCTCTTAGTGGTTTCCCCCAACCT | 616 | 1620 | 793
56 | CAAGCACATTACGGAAGAGGCTGACCGCAAATACGA | 595 | 4550 | 6680
57 | CCCCTGCCCCTTCCTGGAAGGCTGCGGTGTAACACC | 435 | 978 | 704
58 | CTTAGCGGAAGAGGCGTGACCCAGGCGTACCGCAGG | 497 | 804 | 1320
59 | TGTGATAAGGATGTTCGTGTGCCTTGTGGTCAGGTG | 623 | 889 | 1710
60 | GTGGAAAGGAAATGTGTCATCTGTGGTTTGGTTTTA | 645 | 1060 | 2110
61 | GACTCTTCCGGCCCAGAGCTTTCGGAGTGCGGTTGC | 399 | 858 | 704
62 | AGATGAGGAAGTTGGGGTTTAGAGTGGTTAAACTGT | 502 | 698 | 655
63 | GCTCAAGTACCGGAAAGGCCCGCAGAAAGAAGGGCA | 1400 | 748 | 1270
64 | TACCCAGAAAGGAAGTGGAACCTGCGGTGAGGCCCC | 1130 | 875 | 5650
65 | ACTGCTTGATTTTCAGGAAGTGGTAAAGTGGCAGGT | 3700 | 782 | 9050
66 | GAGTCGCTTCCGCTCCCGCCCCGCTCTGTGGCGTAG | 1180 | 748 | 1330
67 | GGTTCTCTAGGGAGAGGATGTGGGTTTGTCTCTGGG | 1820 | 791 | 6540
68 | CTGTCTGCTTCCCGTGGCCAGCCCTGACCGCGGCCC | 351 | 1060 | 621
69 | TAAGGATGTGTGGCTTCCAGATCAAAAACCGCAAAA | 516 | 7590 | 3920
70 | GCGGAGGGAAGCGGAAATACTTGCGGTGGGGGCGAC | 3700 | 898 | 19400
71 | CTCCTCCCCCACTTCCTATTTTTACCGCAGTTGCAC | 752 | 4960 | 1340
72 | TCGGCGGATATGAAAAAAAGTCCGTGGTCACGTGCA | 475 | 730 | 582
73 | TCTCTTCCGTTCTCTGGTAGCTTTGTGGTAGCTTTG | 369 | 1350 | 534
